Sampled rows, rich in hits. Any-hit rate of the full collection: about 27%.
CYP2C19 act – increases human CYP2C19 enzyme activity | 96,000 tested, under 10 active | recombinant CYP2C19, luciferin-H EGE luminescence; active compounds read high; 0 = fully inhibited enzyme, 1 = untreated enzyme | activation factor at 5 µM | AID 1025;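 active means activation factor of at least 2 at 5 µM in the primary screen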;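 further: 0 = wells with 2.5 mM tranylcypromine and 1 = vehicle-only wells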
Target sequence (P33261 whole entry, looked up): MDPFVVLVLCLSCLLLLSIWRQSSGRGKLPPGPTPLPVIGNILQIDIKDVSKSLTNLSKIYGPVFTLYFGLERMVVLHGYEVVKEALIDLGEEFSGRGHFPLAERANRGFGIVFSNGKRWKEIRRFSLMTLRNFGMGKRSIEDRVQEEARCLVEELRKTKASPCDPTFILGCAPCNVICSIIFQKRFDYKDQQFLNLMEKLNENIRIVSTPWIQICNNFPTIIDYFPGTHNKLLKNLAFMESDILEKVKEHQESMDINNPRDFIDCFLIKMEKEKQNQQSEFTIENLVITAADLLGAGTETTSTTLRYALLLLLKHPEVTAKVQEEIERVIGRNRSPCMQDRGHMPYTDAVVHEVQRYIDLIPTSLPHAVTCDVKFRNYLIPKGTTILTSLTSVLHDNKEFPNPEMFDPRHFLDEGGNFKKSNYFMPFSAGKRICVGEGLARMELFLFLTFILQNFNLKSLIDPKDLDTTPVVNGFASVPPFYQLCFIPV
CYP2C9 act – CYP2C9 (human) activation; recombinant CYP2C9, luciferin-H conversion, luminescence; active compounds read high; factor 1 = untreated enzyme, 0 = blocked; activation factor at 5 µM; 96,000 compounds, 1.4% hits; AID 1024;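 active means activation factor of 2 or more for CYP2C9 at a 5 µM dose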;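 further: 0 = sulfaphenazole-blocked wells and 1 = vehicle-only wells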
Cav32 inh – blocks human Cav3.2 T-type calcium channel; O95180; 100,000 compounds, 4% hits; B-score at 10 µM; Cav3.2-expressing cells, Fluo-4 calcium fluorescence FDSS; active compounds read low;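 active means single-dose well whose peak fluorescence ratio is a statistical outlier from its plate by either plate-standardised score or position-corrected B-score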
CYP2C19 inh – inhibitors of human CYP2C19. CYP2C19 Supersomes, luciferin-H EGE luminescence, 30 min. inhibition, % at 5 µM. 96,000 compounds, 21% hits. AID 778;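 active means CYP2C19 inhibition above a set limit at 5 µM in the primary screen, cut at about 50% in these data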;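 further: plate controls were negative control wells for no effect and 2.5 mM tranylcypromine positive control for full effect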
CYP2C9 inh – blocks human cytochrome P450 2C9; P11712; CYP2C9 Supersomes, luciferin-H conversion, luminescence; inhibition, % at 5 µM; 96,000 compounds, 20% hits;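 active means blocking of liver enzyme CYP2C9 beyond about 50% at 5 µM, limit read from the data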
Starred values were filed as active, the others as inactive; nt = no result given.

SMILES | CYP2C19 act | CYP2C9 act | Cav32 inh | CYP2C19 inh | CYP2C9 inh
CC(=O)Nc1ccc(NC(=O)CNS(=O)(=O)c2ccc(C)cc2)cc1 | 0.6 | 0.7 | 0.6 | 42 | 28
O=C1CCCC(=O)C1=Cc1c[nH]c2ccccc12 | 0.9 | 0.8 | 1.4 | 8 | 15
COc1ccccc1CN(Cc1ccco1)S(=O)(=O)c1ccc(-n2cnnn2)c(OC)c1 | 0.3 | 0.2 | -1.3 | 67* | 85*
COc1ccc(NC(=O)C2CCN(Cc3cnn(-c4ccccc4)c3-n3cccc3)CC2)cc1OC | 0.9 | 0.6 | -1.5 | 8 | 41
CC(=O)Nc1ccc(S(=O)(=O)N2CCN(C(=O)N3CCOCC3)CC2)cc1 | 1.2 | 1.2 | 0.57 | -17 | -22
O=C(Cn1nnc(-c2ccc(Cl)cc2)n1)NCCC1=CCCCC1 | 0.5 | 0.6 | -0.78 | 52* | 36
Cc1ccc(C(C2C(=O)CC(C)(C)CC2=O)C2C(=O)CC(C)(C)CC2=O)s1 | 0.8 | 1 | 2.5 | 19 | 0
COc1ccc(OC)c(C(=O)COC(=O)c2ccccc2O)c1 | 0.8 | 0.9 | -1.3 | 20 | 12
O=C(OCC1CC(c2ccccn2)=NO1)c1ccc(Br)cc1 (stereo unspecified) | 0.2 | 0.2 | -2.8 | 77* | 82*
CC1(C)CC(=O)C2=C(C1)N(Cc1ccco1)C(=O)C2(NC(=O)C1CCCCC1)C(F)(F)F (stereo unspecified) | 0.6 | 0.5 | 2.3 | 38 | 51*
Cc1ccc(N(C(=O)Cn2nnc3ccccc32)C(C(=O)NCc2ccco2)c2ccc(C)o2)cc1 (stereo unspecified) | 0.6 | 0.8 | -4.3* | 39 | 18
CCO[C@@H]1OC(C(=O)NCc2ccccc2)=C[C@H](c2cn(C(C)=O)c3ccccc23)[C@H]1CCCO | nt | nt | -0.61 | nt | nt
COc1ccccc1NC(=O)COc1ccc(/C=N/n2cnnc2)cc1OC | 0.4 | 0.3 | 1.1 | 56* | 72*
O=S(=O)(c1ccc(NC2CCCCC2)cc1)N1CCOCC1 | 0.9 | 0.6 | -0.27 | 9 | 37
COC(=O)c1cc2sccc2n1CC(=O)Nc1ccc(OC)c(OC)c1OC | 0.1 | 0.1 | 0.038 | 91* | 88*
Cc1ccc(S(=O)(=O)NC(=O)CSc2nc3ccccc3s2)cc1 | 1 | 0.7 | -0.88 | 2 | 34
COc1ccccc1NC(=O)c1c(C)oc2c1CCCC2 | nt | nt | -1.3 | nt | nt
Cc1ccc(CNC(=O)Nc2cccs2)cc1 | 0.5 | 0.9 | -1.4 | 51* | 10
COc1ccc(Cl)cc1NS(=O)(=O)c1cc(Cl)ccc1OC | 1.1 | 0.9 | -0.32 | -6 | 11
Clc1ccc(SCc2nc3ccccc3[nH]2)cc1 | 0 | 0.5 | -4.5* | 100* | 54*
Cc1ccc(-c2nc(NC(=O)CSc3nnnn3-c3ccccc3)ns2)cc1 | 1 | 1.2 | -0.28 | 2 | -20
CC(C)=CCc1cc2c(=O)c3c(O)c4c(cc3oc2c(O)c1O)OC(C)C4(C)C (stereo unspecified) | nt | nt | -0.61 | nt | nt
CCCN1CCN(C(=O)CN2C(=O)CC(C)(C)S(=O)(=O)c3ccccc32)CC1 | 1 | 1 | -0.066 | 4 | -2
O=C(Nc1ccc(Cl)cc1)C1=Cc2ccccc2OC1 | 0.7 | 0.9 | -0.058 | 29 | 10
COc1ccccc1C(OC(=O)c1cccs1)C(=O)NCc1ccco1 (stereo unspecified) | 0.4 | 0.6 | -1.2 | 58* | 40
SMILES | CYP2C19 act | CYP2C9 act | Cav32 inh | CYP2C19 inh | CYP2C9 inh
CC1(C)C=Cc2c(c3ccccc3[nH]c2=O)O1 | 0.8 | 0.7 | 0.039 | 18 | 34
CCCCOc1ccccc1NC(=O)CC1Nc2ccccc2NC1=O (stereo unspecified) | 0.7 | 0.4 | -0.84 | 26 | 64*
CCOc1ccccc1/C=N/NC(=O)c1ccc(Cn2cc([N+](=O)[O-])cn2)o1 | 0.7 | 1.1 | 0.11 | 29 | -11
CCCCCCn1c(NCC)nc2c1c(=O)[nH]c(=O)n2C | 1 | 1.2 | 0.28 | -2 | -15
O=C(O)CN1C(=O)CSc2ccccc21 | 1 | 0.8 | 0.42 | -1 | 16
COC(=O)c1ccccc1NC(=O)C1CCCN(S(=O)(=O)c2ccc(OC)cc2)C1 (stereo unspecified) | 0.5 | 0.3 | -0.32 | 54* | 73*
O=C(c1ccco1)N1CCN(S(=O)(=O)c2ccc(F)cc2)CC1 | 0.5 | 0.9 | 0.00016 | 53* | 14
Cc1oc2c(c1C(=O)Nc1ccc(C(=O)O)cc1)CCCC2 | 1.1 | 0.7 | 0.056 | -8 | 33
Cc1cc(C)cc(N(CC(=O)N2CCN(c3ccccc3)CC2)S(=O)(=O)c2c(C)noc2C)c1 | 0.7 | 0.8 | -2.1 | 31 | 24
CCn1c(N)c(C(=O)NCCOC)sc1=S | 0.7 | 0.8 | -0.5 | 34 | 25
O=C(Nc1cc(Cl)ccn1)C1CCN(S(=O)(=O)c2cccs2)CC1 | 0.7 | 1.1 | nt | 34 | -10
COc1cc2nc(SCc3ccc(Cl)cc3Cl)n(Cc3cccs3)c(=N)c2cc1OC | 0.7 | 0.3 | -0.12 | 26 | 74*
CCn1c(NCc2cc(OC)ccc2OC)nc2ccccc21 | 0.2 | 0.4 | -3.2 | 78* | 58*
CC(=O)Nn1c(-c2ccccc2)cc2ccccc21 | 0.8 | 0.6 | nt | 24 | 36
CCOC(=O)C1Cc2c([nH]c3ccccc23)CN1 (stereo unspecified) | 0.4 | 1 | 0.0022 | 56* | 3
CCOC(=O)c1ccc(NC(=O)CSc2nc(SC)ns2)cc1 | 0.5 | 0.4 | nt | 55* | 60*
O=C1CC(SCc2nc3ccccc3[nH]2)C(=O)N1c1ccc(F)cc1 (stereo unspecified) | 0.8 | 1 | -1.7 | 23 | 0
Cc1cc2nnc(SCC(=O)NCc3cccs3)n2c2ccccc12 | 0.5 | 3.2* | -0.9 | 49 | -221
O=C(NCc1ccc2c(c1)OCO2)C1CCC(CNS(=O)(=O)c2ccccc2)CC1 (stereo unspecified) | nt | nt | -3.8* | nt | nt
COc1ccc(-c2cc(C(=O)Nc3cc(C)n(Cc4ccc(Cl)cc4)n3)no2)cc1OC | 1 | 1 | -1.8 | 2 | -1
COc1ccc(NC(=O)CCc2ccccc2)cc1NC(=O)c1ccco1 | 0.4 | 0.3 | -0.0099 | 62* | 66*
CC(OC(=O)c1cccs1)C(=O)NCc1ccco1 (stereo unspecified) | 0.1 | 0.6 | 0.019 | 86* | 37
CCOc1ccc(N(CC(=O)NC(C)(C)C)S(=O)(=O)c2c(C)noc2C)cc1 | 0.5 | 0.6 | 0.23 | 50* | 42
Cc1cccc(NC(=S)N(C)C2(c3ccccc3Cl)CCCCC2=O)c1 (stereo unspecified) | 0 | 0.3 | -1.3 | 97* | 68*
OC1(c2cccnc2)CCN(Cc2nnnn2C2CCCCC2)CC1 | 0.7 | 0.9 | 0.41 | 26 | 14

Source: PubChem (several laboratories)
